Screening data: PubChem, National Center for Advancing Translational Sciences (NCATS)
A selection: hits, their analogues and other compounds. The true share with any hit is near 17%.
TGFb inhibitor: inhibitors of TGF-b signaling; AID 588855; HepG2 CAGA-GFP TGF-b/SMAD3 reporter, GFP fluorescence, 18 h; TGF-beta stimulated, 500 pg/mL final; Potency, µM (series often up to 46.1 µM), most hits filed as inhibitors; hit rate 1.2% among 410,000; also: nearly all actives have a fitted effect of over 65% in size
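HEPG2 CAGA-GFP, 1000 cells/well; 2 h settle, 37 C; cpd via pin tool; TGF-b 500 pg/mL final; 18 h, 37 C; GFP imaging ex488/em500-530; %Activity normalised to -TGF-b and +DMSO controls; CRC fit, curve class.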
ATXN2 expr inh: ATXN2 expression inhibition | HEK-293 ATXN2-luciferase reporter, luminescence, 24 h | Potency, µM (series often up to 57 µM), hits mostly inhibitors | hit rate 0.72% among 360,000 | AID 1745845; also: nearly all actives have a fitted effect of over 55% in size
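ATXN2-luciferase reporter cells (luciferase flanked by upstream and downstream ATXN2 gene portions) were treated 24 h at 37 °C with compounds at up to 57 uM. SteadyGlo luminescence gave expression; GF-AFC fluorescence gave viability.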
ATXN viability: cell viability loss in ATXN counter-screen | S2 cells (HEK-293 line with an ATXN2-luciferase reporter) viability, CellTiter-Fluor protease fluorescence, 24 h | Potency, µM (highest dose often 56.7 µM), usual class: cytotoxic | hit rate 0.49% among 400,000 | AID 651635; also: nearly all actives have a fitted effect of over 40% in size
TDP1 cell CPT: DT40-hTDP1 cell growth loss with CPT. Potency, µM (top dose mostly 46.2 µM), hits mostly inhibitors. chicken DT40 Tdp1-/-;hTDP1 cells + 20 nM CPT, ATP luminescence, 48 h. hit rate 12% among 420,000. AID 686979; also: nearly all actives have a fitted effect of over 55% in size
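Cell growth measured by CellTiter-Glo luminescence after a minimum 48 h, 37 C compound exposure with 20 nM CPT in Tdp1-knockout DT40 cells stably expressing hTDP1, seeded 400/well; qHTS titration format.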
TDP1 cell noCPT: qHTS for Inhibitors of human tyrosyl-DNA phosphodiesterase 1 (TDP1): qHTS in cells in absence of CPT; AID 686978, 2013; Potency, µM (series often up to 46.2 µM), actives largely listed as inhibitors; hit rate 15% among 420,000; DT40 Tdp1-/- hTDP1 cells, no CPT, ATP luminescence, 48 h; also: nearly all actives have a fitted effect of over 55% in size
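A cellular qHTS used chicken DT40 cells lacking endogenous Tdp1 but carrying stably transfected human TDP1. Compounds were applied without camptothecin, and cell growth kinetics were judged by ATP-dependent luminescence after ≥48 hr.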
HepG2 tox: counter-screen for TGF-b inhibitors: cytotoxicity in HepG2 cells; Potency, µM (top dose mostly 46.1 µM), usual class: cytotoxic; HepG2 CAGA-GFP viability, ATP luminescence, 18 h; AID 588856; hit rate 0.76% among 410,000
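CellTiter-Glo luminescence gave cytotoxicity after 18 hours at 37 degrees C. The cells were HepG2 CAGA-GFP in 1% FBS DMEM, stimulated with 500 pg/mL TGF-beta after compound addition. %Activity was normalised to no-cell wells (complete cell-killing) and DMSO (no toxicity), and curves were fitted and classified.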
A number is an active result; 0 = inactive; ? = inconclusive; - = no result shown; ! = not confirmed by another sample; [ ] = remark or other dose. Calls follow the shape of the dose curve; as a rule, active = well fitted curve in the direction sought with a large enough effect; inconclusive = small, poorly fitted or top-dose-only effect, or another doubt; inactive = no such curve, though single readings can be large; an effect the other way counts as inactive or inconclusive.

SMILES	TGFb inhibitor	ATXN2 expr inh	ATXN viability	TDP1 cell CPT	TDP1 cell noCPT	HepG2 tox
COc1ccc(C(=O)N(C)[C@H]2C[C@H]3c4[nH]c5ccccc5c4CCN3C[C@H]2[C@H](C)O)cc1	0	0	0	?	0	0
COc1ccc(CC(N)c2csc(NC(=O)Nc3ccc(F)cc3)n2)cc1 (centres undefined)	11.2µM	0	0	23.1µM	13µM	17.8µM
COc1ccc(N2CC(NC(=O)C3CC3)CC2=O)cc1OC (centres undefined)	0	0	0	0	0	0
COc1ccccc1CNC(=O)C1CCN(c2ncnc3c2nc2n3CCCCC2)CC1	0	0	0	?	23.1µM!	0
Nc1cc(N)[nH]c(=S)n1	0	-	-	0	0	0
C[C@@H]1CN([C@H](C)CO)C(=O)CCCn2nncc2CO[C@H]1CN(C)Cc1ccc(C(F)(F)F)cc1	0	0	0	0	0	0
Cn1c(CC(=O)Nc2ccccc2)nnc1SCC(=O)NC1CCCC1	0	0	0	0	0	0
Cc1ccnn1-c1ccc(C(=O)N2CCCN(S(=O)(=O)c3ccc(F)cc3)CC2)cc1	0	-	?	0	0	0
COCCc1nn2c(=O)cc(COC(=O)c3ccc4c(c3)OCO4)nc2s1	0	0	0	0	0	0
CC(NC(=O)CCC(=O)c1ccccc1)c1ccc(F)cc1 (centres undefined)	0	0	0	0	0	0
Cc1cccc(CCN(C(=O)c2csnn2)C(C(=O)NC2CCCC2)c2ccco2)c1 (centres undefined)	?	0	0	14.6µM	16.4µM	0
N#Cc1c(N)n(Cc2ccccc2)c(=O)c2cc([N+](=O)[O-])ccc12	0	0	-	16µM	18µM	0
CCOC(=O)C1=C(CCl)NC(=O)NC1c1ccc2c(c1)OCO2 (centres undefined)	?	0	0	14.6µM	2.59µM	0
O=C(Nc1cc(Cl)cc(Cl)c1)c1ccc(F)c(S(=O)(=O)N2CCN(c3ccccc3F)CC2)c1	0	-	-	5.8µM	7.31µM	0
CC(C)C1C(=O)N(Cc2cn(Cc3ccco3)nn2)CCS(=O)(=O)N1Cc1ccc(-c2ccc(F)nc2)cc1 (centres undefined)	0	0	0	0	0	0
COC(=O)N1CCc2c(sc(NC(=O)C3=COCCO3)c2C#N)C1	0	0	0	1.3µM	0.92µM	0
O=S(=O)(NCC(c1ccco1)S(=O)(=O)c1cccs1)c1ccc(F)c(C(F)(F)F)c1 (centres undefined)	4.5µM	-	-	?	?	0
COc1cccc(N2CC(O)=C(c3nc4ccccc4s3)C2=N)c1	?	-	0	1.64µM	1.46µM	0
CCSc1oc(-c2cccs2)nc1S(=O)(=O)c1ccc(Br)cc1	0	0	0	?	?	0
O=S(=O)(Nc1ccc2c3c(cccc13)CC2)c1ccccc1	?	-	0	?	13µM	0
Cc1nc(N2CCN(Cc3ccc(Cl)cc3)CC2)c2oc3ccccc3c2n1	0	?	0	23µM	16µM	0
Cc1ccc(Nc2nnc(SCC(=O)NCC3CCCO3)s2)cc1C (centres undefined)	0	0	0	?	0	0
COc1ccc(Nc2nc3ccc(C)cn3c(=O)c2/C=N/O)cc1	0	0	0	5.8µM	6.5µM	0
COCCN1C(=O)CS/C1=C(/C#N)C(=O)NCc1ccco1	0	0	0	0	0	0
Cc1cc(Br)c(OCc2ccc(C(=O)N/N=C3\CC4CC=CC34)cc2)c(Br)c1 (centres undefined)	0	?	0	0	15µM	0
SMILES	TGFb inhibitor	ATXN2 expr inh	ATXN viability	TDP1 cell CPT	TDP1 cell noCPT	HepG2 tox
Cc1cccc(C)c1NC(=O)C(=O)NCC(c1ccc2c(c1)OCO2)N1CCN(C)CC1 (centres undefined)	0	0	?	0	0	0
COc1ccc(C)cc1NC(=O)C1CCN(S(=O)(=O)c2ccc3c(c2)C(C)(C)C(=O)N3C)CC1	0	0	0	?	?	0
Nc1ncnc2c1nc(Cl)n2C1OC(CO)C(O)C1O (centres undefined)	-	-	-	0.37µM	0.46µM	-
O=c1c2ccccc2oc2cc(C#Cc3ccccn3)ccc12	?	0	0	0	0	0
O=C(NCC1CCC2(CCN(Cc3cccc(-c4ccco4)c3)CC2)O1)c1ccccc1 (centres undefined)	-	-	?	0[9.04 µM]	0	-
CC1(c2ccccc2Br)NC(=O)N(CC(=O)NC2CCCCC2)C1=O (centres undefined)	0	0	0	0	0	0
CCOc1ccccc1NC(=O)CN(c1cc(C)cc(C)c1)S(=O)(=O)c1c(C)nn(C)c1C	?	0	?	21µM	21µM	0
Cc1ccc(C(=O)Nc2ccc3oc(-c4cc(Br)ccc4Cl)nc3c2)cc1	0	0	0	23µM	?	0
COc1ccc(Cn2c(-c3ccco3)nc3oc4cc(OC)ccc4c(=O)c3c2=O)cc1	0	0	0	?	16µM	0
O=C(COC(=O)Cc1c(F)cccc1Cl)Nc1nnc(-c2ccccc2)o1	?	0	0	0	0	0
COc1ccc(-c2cc(C(=O)OCC(=O)N3CCCCC3)c3ccccc3n2)cc1OC	0	0	?	?	20.6µM	0
Cc1ccc(NC(=O)c2ncn(CC(=O)N[C@H](C)c3cccc4ccccc34)n2)cc1C	0	0	0	?	?	0
C=CCN1C(=O)/C(=C2/Sc3ccccc3N2CC)SC1=S	0	0	?	0	0	0
CCN(CC)c1cc(C)c2cc(NC(=O)c3ccccc3F)ccc2n1	0	0	?	21µM	29µM	0
CC(C)C(=O)NC(=S)Nc1ccccc1N1CCN(C(=O)c2ccc(Cl)cc2)CC1	0	0	0	?	16.4µM	0
COc1ccccc1C1CCN(Cc2ccc3ccccc3c2)CC1	?	?	?	?	?	0
Cc1ccc(C(C)(C)c2ccc(C)cc2)cc1	-	-	-	0	0	-
CC(/C=N/NC(=O)c1cccs1)=C\c1ccco1	0	0[11.3 µM]	0	0	0	0
Cc1ccc(N=C2NC(=O)/C(=C/c3cccn3C)S2)cc1C	0	0	0	21µM	9.2µM	0
C[C@@H]1CN([C@@H](C)CO)C(=O)CCCn2nncc2CO[C@H]1CN(C)S(=O)(=O)c1ccc(-n2cccn2)cc1	0	0	0	0	0	0
COc1ccc(/C(C)=C(\C#N)C(=O)OC(C)C)cc1OC	0	0	0	0	0	0
CC(C)(C)OC(=O)N(CC1CCNCC1)C(=O)c1[nH]c(C(F)(F)F)nc1-c1ccccc1	0	0	0	0	0	0
COc1ncc2nc(-c3ccc(Cl)cc3)c(=O)n(CCC#N)c2n1	-	-	-	0	0	-
